Consider ten compounds from PubChem BioAssay (NCI).

About 79,000 compounds went through this panel and 15% of them were active in at least one assay; those are over-represented in the sample as a whole. Unmarked numbers belong to inactive results. The source made the active and inactive calls. No stated cut-off is given here; in the data, active means growth inhibition above about 70%; inactive means the rest.

Experiment [1] in a line: NCI Yeast Anticancer Drug Screen. Data for the rad50 strain (AID 155).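 Further: 0% = growth of vehicle-only cultures of the same strain.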 To be noted: S. cerevisiae rad50 strain growth inhibition, stronger effect = higher value. In outline: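 A DNA repair-deficient yeast mutant serves as the test organism; compound-induced growth inhibition is calculated against vehicle-treated cells.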
The nature of experiment [2]: NCI Yeast Anticancer Drug Screen. Data for the mec2-1 strain (AID 157). To be noted: S. cerevisiae mec2-1 strain, stronger effect = higher value. In short, it runs like this: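 Compounds were applied to mec2-1 yeast cells. Their growth was then compared with that of vehicle-treated cultures to give growth inhibition.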
Experiment [3] in a line: NCI Yeast Anticancer Drug Screen. Data for the sgs1 mgt1 strain (AID 161).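 Further: 0% = growth of cultures given vehicle only.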 To be noted: S. cerevisiae sgs1 mgt1 strain, stronger effect = higher value. In outline: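 Percent growth inhibition was derived by comparing compound-exposed mutant yeast with vehicle-exposed cultures. The strain carries alterations in DNA damage repair.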
Experiment [4] in a line: NCI Yeast Anticancer Drug Screen. Data for the cln2 rad14 strain (AID 165).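 Further: 0% = growth equal to vehicle treated cultures.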 To be noted: S. cerevisiae cln2 rad14 strain, stronger effect = higher value. In short, it runs like this:
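Strain: cln2 rad14 yeast, altered in cell cycle control and DNA damage repair. Read-out: growth inhibition vs vehicle.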

Experiment [5] is described as follows: NCI Yeast Anticancer Drug Screen. Data for the bub3 strain (AID 167). Particulars: S. cerevisiae bub3 mutant strain, stronger effect = higher value. In outline: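 Inhibition values come from growth of compound-treated mutant yeast normalised to vehicle-treated controls.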
A short description of experiment [6]: NCI Yeast Anticancer Drug Screen. Data for the mlh1 rad18 strain (AID 175). Particulars: S. cerevisiae mlh1 rad18 strain growth inhibition, stronger effect = higher value. In outline:
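A repair-deficient yeast strain is exposed to test compound, and growth is scored relative to vehicle-treated controls.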

Where [7] appears, read: at 5.0 µM (retest, dose inferred, filed as 0.5).
Where [8] appears, read: at 50.0 µM (retest, dose inferred, filed as 5.0).

For the compound `CCCCCCCCCCCCCCCCN(C)c1ccc(S(=O)(=O)O)cc1[N+](=O)[O-]`, the growth inhibition in experiment [1] (setting [7]) is 43%; in experiment [1] (setting [8]) it was 67%; in experiment [1] (at 50.0 µM) it was 85.5% (active); in experiment [2] (setting [7]) it was 37%; in experiment [2] (setting [8]), 71% (active); in experiment [2] (at 50.0 µM) it was 89% (active). Further, the growth inhibition in experiment [3] (setting [7]) is 50%; in experiment [3] (setting [8]), 62%; in experiment [3] (at 50.0 µM), 90.5% (active); in experiment [4] (setting [7]), 24%; in experiment [4] (setting [8]) it was 48%; in experiment [4] (at 50.0 µM), 68.6%. Besides, the growth inhibition in experiment [5] (setting [7]) was 60%; in experiment [5] (setting [8]) it was 79% (active); in experiment [5] (at 50.0 µM), 88.3% (active); in experiment [6] (setting [7]), 59%; in experiment [6] (setting [8]), 73% (active); in experiment [6] (at 50.0 µM), 80.1% (active).
`COC(=O)/C=C(\NC1CC(OC2C[C@](O)(C(C)=O)Cc3c(O)c4c(c(O)c32)C(=O)c2c(OC)cccc2C4=O)OC(C)C1O)C(=O)OC` (stereo not given in full): the growth inhibition in experiment [1] (setting [7]) is 25%; in experiment [1] (setting [8]), 97% (active); in experiment [1] (at 50.0 µM) it was 97.5% (active); in experiment [2] (setting [7]), 15%; in experiment [2] (setting [8]) it was 98% (active); in experiment [2] (at 50.0 µM), 97.7% (active). For the same compound, the growth inhibition is -3% in experiment [3] (setting [7]); 97% (active) in experiment [3] (setting [8]); 97.7% (active) in experiment [3] (at 50.0 µM); 2% in experiment [4] (setting [7]); 96% (active) in experiment [4] (setting [8]); 94.9% (active) in experiment [4] (at 50.0 µM). Further, the growth inhibition in experiment [5] (setting [7]) was 7%; in experiment [5] (setting [8]) it was 98% (active); in experiment [5] (at 50.0 µM), 74.2% (active); in experiment [6] (setting [7]), -6%; in experiment [6] (setting [8]), 98% (active); in experiment [6] (at 50.0 µM), 98.3% (active).
With `CC1=NC(c2ccccc2)(C2(c3ccccc3)C(c3ccccc3)=C2c2ccccc2)C(=O)O1` (stereo not given), the growth inhibition in experiment [1] (setting [7]) was 21%; in experiment [1] (setting [8]), 21%; in experiment [1] (at 50.0 µM), 86% (active); in experiment [2] (setting [7]) it was 25%; in experiment [2] (setting [8]), 25%; in experiment [2] (at 50.0 µM) it was 88.8% (active). In addition, the growth inhibition was 28% in experiment [3] (setting [7]); 28% in experiment [3] (setting [8]); 86.9% (active) in experiment [3] (at 50.0 µM); 23% in experiment [4] (setting [7]); 23% in experiment [4] (setting [8]); 89% (active) in experiment [4] (at 50.0 µM). For the same compound, the growth inhibition was 11% in experiment [5] (setting [7]); 11% in experiment [5] (setting [8]); 34.9% in experiment [5] (at 50.0 µM); 27% in experiment [6] (setting [7]); 27% in experiment [6] (setting [8]); 86.6% (active) in experiment [6] (at 50.0 µM).
On to `CCOC(=O)/C(=C\c1cccc(C(F)(F)F)c1)P(=O)(OCC)OCC`, for which the growth inhibition in experiment [1] (setting [7]) is 31%; in experiment [1] (setting [8]) it was 50%; in experiment [1] (at 50.0 µM), 75.7% (active); in experiment [2] (setting [7]), -8%; in experiment [2] (setting [8]), 74% (active); in experiment [2] (at 50.0 µM), 79% (active). The growth inhibition in experiment [3] (setting [7]) was 3%; in experiment [3] (setting [8]) it was 55%; in experiment [3] (at 50.0 µM), 68.1%; in experiment [4] (setting [7]) it was 26%; in experiment [4] (setting [8]), 40%; in experiment [4] (at 50.0 µM) it was 42.1%. In addition, the growth inhibition in experiment [5] (setting [7]) is 27%; in experiment [5] (setting [8]) it was 85% (active); in experiment [5] (at 50.0 µM) it was 71.8% (active); in experiment [6] (setting [7]), 13%; in experiment [6] (setting [8]), 82% (active); in experiment [6] (at 50.0 µM) it was 52.2%.
Consider `CC1CCC2(C)C(CC=C(C=O)C2(O)C=O)C12CO2` (stereo not given), for which the growth inhibition was 99% (active) in experiment [1] (setting [7]); 99% (active) in experiment [1] (setting [8]); 93.4% (active) in experiment [1] (at 50.0 µM); 99% (active) in experiment [2] (setting [7]); 99% (active) in experiment [2] (setting [8]); 95.3% (active) in experiment [2] (at 50.0 µM). For the same compound, the growth inhibition in experiment [3] (setting [7]) was 99% (active); in experiment [3] (setting [8]) it was 99% (active); in experiment [3] (at 50.0 µM), 94.5% (active); in experiment [4] (setting [7]) it was 99% (active); in experiment [4] (setting [8]), 99% (active); in experiment [4] (at 50.0 µM) it was 92.9% (active). Also, the growth inhibition was 99% (active) in experiment [5] (setting [7]); 54% in experiment [5] (setting [8]); 93.8% (active) in experiment [5] (at 50.0 µM); 99% (active) in experiment [6] (setting [7]); 99% (active) in experiment [6] (setting [8]); 93.5% (active) in experiment [6] (at 50.0 µM).
For `Cc1cc2c(=O)[nH]c(N)nc2nc1C`, the growth inhibition is -7% in experiment [1] (setting [7]); 11% in experiment [1] (setting [8]); -9.45% in experiment [1] (at 50.0 µM); 1% in experiment [2] (setting [7]); -15% in experiment [2] (setting [8]); -17.5% in experiment [2] (at 50.0 µM). The growth inhibition in experiment [3] (setting [7]) was -13%; in experiment [3] (setting [8]) it was -13%; in experiment [3] (at 50.0 µM), -25%; in experiment [4] (setting [7]), -2%; in experiment [4] (setting [8]) it was -5%; in experiment [4] (at 50.0 µM) it was 15.1%. The growth inhibition in experiment [5] (setting [7]) is -5%; in experiment [5] (setting [8]), 3%; in experiment [5] (at 50.0 µM), -8.85%; in experiment [6] (setting [7]) it was -21%; in experiment [6] (setting [8]) it was -2%; in experiment [6] (at 50.0 µM), -21.5%.
In the case of `CC(Cc1ccccc1)NNC(C)Cc1ccccc1` (stereo not given), the growth inhibition in experiment [1] (setting [7]) is 10%; in experiment [1] (setting [8]) it was 81% (active); in experiment [1] (at 50.0 µM), 99.5% (active); in experiment [2] (setting [7]), 4%; in experiment [2] (setting [8]), 64%; in experiment [2] (at 50.0 µM), 96.2% (active). Also, the growth inhibition in experiment [3] (setting [7]) was 11%; in experiment [3] (setting [8]), 90% (active); in experiment [3] (at 50.0 µM), 75.5% (active); in experiment [4] (setting [7]) it was -39%; in experiment [4] (setting [8]), 63%; in experiment [4] (at 50.0 µM), 83.2% (active). Further, the growth inhibition is 16% in experiment [5] (setting [7]); 91% (active) in experiment [5] (setting [8]); 94.5% (active) in experiment [5] (at 50.0 µM); 7% in experiment [6] (setting [7]); 83% (active) in experiment [6] (setting [8]); 99.5% (active) in experiment [6] (at 50.0 µM).
Take `O=[N+]([O-])c1ccc(CCCCc2ccc([N+](=O)[O-])cc2)cc1`: the growth inhibition in experiment [1] (setting [7]) is -5%; in experiment [1] (setting [8]) it was -8%; in experiment [1] (at 50.0 µM), -6.1%; in experiment [2] (setting [7]), 3%; in experiment [2] (setting [8]), -18%; in experiment [2] (at 50.0 µM) it was 3%. Besides, the growth inhibition is 2% in experiment [3] (setting [7]); -9% in experiment [3] (setting [8]); -1.8% in experiment [3] (at 50.0 µM); -2% in experiment [4] (setting [7]); -10% in experiment [4] (setting [8]); -59.9% in experiment [4] (at 50.0 µM). Moreover, the growth inhibition in experiment [5] (setting [7]) is 13%; in experiment [5] (setting [8]) it was 21%; in experiment [5] (at 50.0 µM), 7.35%; in experiment [6] (setting [7]), -10%; in experiment [6] (setting [8]), -16%; in experiment [6] (at 50.0 µM), 29%.
In the case of `OCCC1CCN(CC/C=C2/c3ccc(F)cc3Sc3ccc(C(F)(F)F)cc32)CC1`, the growth inhibition is 26% in experiment [1] (setting [7]); 59% in experiment [1] (setting [8]); 37.4% in experiment [1] (at 50.0 µM); 7% in experiment [2] (setting [7]); 45% in experiment [2] (setting [8]); 62.9% in experiment [2] (at 50.0 µM). For the same compound, the growth inhibition in experiment [3] (setting [7]) is 21%; in experiment [3] (setting [8]), 68%; in experiment [3] (at 50.0 µM), 82.6% (active); in experiment [4] (setting [7]), 18%; in experiment [4] (setting [8]), 52%; in experiment [4] (at 50.0 µM), 71.4% (active). Also, the growth inhibition was 4% in experiment [5] (setting [7]); 38% in experiment [5] (setting [8]); 64.5% in experiment [5] (at 50.0 µM); 24% in experiment [6] (setting [7]); 56% in experiment [6] (setting [8]); 88.2% (active) in experiment [6] (at 50.0 µM).
With `NC(=Nc1cc2ccccc2c2ccccc12)Nc1cc2ccccc2c2ccccc12`, the growth inhibition in experiment [1] (setting [7]) is 87% (active); in experiment [1] (setting [8]), 97% (active); in experiment [1] (at 50.0 µM) it was 85.8% (active); in experiment [2] (setting [7]), 91% (active); in experiment [2] (setting [8]), 99% (active); in experiment [2] (at 50.0 µM), 77.2% (active). For the same compound, the growth inhibition in experiment [3] (setting [7]) was 89% (active); in experiment [3] (setting [8]), 99% (active); in experiment [3] (at 50.0 µM), 95.3% (active); in experiment [4] (setting [7]), 45%; in experiment [4] (setting [8]), 96% (active); in experiment [4] (at 50.0 µM) it was 95% (active). Also, the growth inhibition was 35% in experiment [5] (setting [7]); 97% (active) in experiment [5] (setting [8]); 97.7% (active) in experiment [5] (at 50.0 µM); 97% (active) in experiment [6] (setting [7]); 97% (active) in experiment [6] (setting [8]); 97.5% (active) in experiment [6] (at 50.0 µM).
